Compound activity deposited in PubChem BioAssay by National Center for Advancing Translational Sciences (NCATS).
Compounds with a hit are over-represented: about 3.1% of the library has one in this group of screens.
TrxR1 substrate = qHTS Assay for Substrates of Mammalian Selenoprotein Thioredoxin Reductase 1 (TrxR1): qHTS; purified TrxR1 substrate turnover, NADPH consumption readout; Potency, µM (series often up to 114 µM), for the others: at the highest dose activity change, negative = substrate turnover; Thioredoxin reductase 1, cytoplasmic (Rattus norvegicus), O89049; AID 588456, 2011; 390,000 compounds, 0.01% hits; further: on the % scale 0 is the no-effect control and ±100 the full control effect; nearly all actives have a fitted effect of over 50% in size
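Rat TrxR1, dispensed at 90 nM, was prereduced with 400 uM NADPH (final) for 5 min at ~22 deg C, then incubated with compound 15 min before 400 uM selenite. A first-read NADPH fluorescence drop versus no-compound background flagged substrates.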
Nrf2 block = Nrf2 qHTS screen for inhibitors. A549 ARE-Fluc reporter, luciferase luminescence, 18-24 h. AID 504444, 2011. 360,000 compounds, 2.1% hits. Potency, µM (top dose mostly 46 µM), for the others: at the top dose activity change, negative = inhibition, usual class: inhibitors; further: on the % scale 0 is the no-effect control and ±100 the full control effect; nearly all actives have a fitted effect of over 60% in size
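Nrf2 function is reported as luminescence of an ARE-controlled luciferase in A549 cells. Compounds were tested at several concentrations, and a CellTiter-Fluor read on the same wells flagged cytotoxicity.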
Mito fusion act = qHTS Assay for Small Molecule Inhibitors of Mitochondrial Division or Activators of Mitochondrial Fusion. 320,000 compounds, 0.23% hits. S. cerevisiae fusion-defective mutant growth rescue, CellTiterGlo 48 h. Potency, µM (doses to about 46.1 µM), inactives show at the top dose growth rescue (activation), actives largely listed as activators. AID 485298, 2010; further: % of control where 0% means no effect; nearly all actives have a fitted effect of over 45% in size
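Luminescent cell viability in 1536-well qHTS format served as the measure of rescued growth in ts fusion-mutant S. cerevisiae cultured on non-fermentable YPEG for 48 hours at 37C.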
rTrxR1 inhibitor = qHTS Assay for Inhibitors of Mammalian Selenoprotein Thioredoxin Reductase 1 (TrxR1): qHTS; Thioredoxin reductase 1, cytoplasmic (Rattus norvegicus), O89049; recombinant rTrxR1, NADPH fluorescence consumption, selenite substrate; Potency, µM (top dose mostly 114 µM), for inactives: top-dose activity change, negative = inhibition, most hits filed as inhibitors; 390,000 compounds, 1% hits; AID 588453, 2011; further: on the % scale 0 is the no-effect control and ±100 the full control effect; nearly all actives have a fitted effect of over 65% in size
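Rat TrxR1 (90 nM in the dispensed reagent) was pre-reduced with 400 uM NADPH for 5 min at room temperature, then incubated with compound for 15 min. After 400 uM selenite was added, NADPH fluorescence (Ex 340/Em 450 nm) was followed for 8 min.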
A549 tox-1 = Nrf2 qHTS screen for inhibitors: counterscreen for cytotoxicity | A549 ARE-Fluc cells, CellTiter-Fluor viability, 18-24 h | Potency, µM (titrated, usually from 46 µM), without a hit: top-dose activity change, negative = cytotoxicity, actives largely listed as inhibitors | 390,000 compounds, 0.16% hits | AID 504648, 2011; further: on the % scale 0 is the no-effect control and ±100 the full control effect
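Cytotoxicity counterscreen: CellTiter-Fluor fluorescence was measured in A549 ARE_Fluc cells after 18-24 h of compound exposure in a concentration series. The subsequent BugLite luminescent read reports ARE-luciferase activity.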
mIDH1 inhibitor = qHTS for Inhibitors of mutant isocitrate dehydrogenase 1 (IDH1): qHTS. IDH1-R132H enzyme, NADPH consumption, diaphorase/resazurin fluorescence. Potency, µM (top dose mostly 76.6 µM), for inactives: top-dose activity change, negative = inhibition, most hits filed as inhibitors. 390,000 compounds, 0.093% hits. AID 602179, 2012; further: on the % scale 0 is the no-effect control and ±100 the full control effect; nearly all actives have a fitted effect of over 65% in size
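IDH1-R132H (0.5 ug/mL) preincubated 30 min with compound, then NADPH (0.016 mM) and alpha-KG (2 mM) added; 80 min at RT, pH 7.5. Remaining NADPH coupled via diaphorase/resazurin to fluorescence (540/590 nm); concentration-response curves normalized to no-enzyme control.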
FLuc counter 3 = Nrf2 qHTS screen for inhibitors: Purified Fluc Biochemical Counterscreen for Hit Validation; shares compounds with Nrf2 block; purified firefly luciferase, luminescence inhibition; Potency, µM (series often up to 57.5 µM), for the others: at the highest dose activity change, negative = inhibition, hits mostly inhibitors; 1,400 compounds, 4% hits; AID 720522, 2013; further: on the % scale 0 is the no-effect control and ±100 the full control effect; nearly all actives have a fitted effect of over 65% in size
Target sequence (P08659 whole entry, looked up): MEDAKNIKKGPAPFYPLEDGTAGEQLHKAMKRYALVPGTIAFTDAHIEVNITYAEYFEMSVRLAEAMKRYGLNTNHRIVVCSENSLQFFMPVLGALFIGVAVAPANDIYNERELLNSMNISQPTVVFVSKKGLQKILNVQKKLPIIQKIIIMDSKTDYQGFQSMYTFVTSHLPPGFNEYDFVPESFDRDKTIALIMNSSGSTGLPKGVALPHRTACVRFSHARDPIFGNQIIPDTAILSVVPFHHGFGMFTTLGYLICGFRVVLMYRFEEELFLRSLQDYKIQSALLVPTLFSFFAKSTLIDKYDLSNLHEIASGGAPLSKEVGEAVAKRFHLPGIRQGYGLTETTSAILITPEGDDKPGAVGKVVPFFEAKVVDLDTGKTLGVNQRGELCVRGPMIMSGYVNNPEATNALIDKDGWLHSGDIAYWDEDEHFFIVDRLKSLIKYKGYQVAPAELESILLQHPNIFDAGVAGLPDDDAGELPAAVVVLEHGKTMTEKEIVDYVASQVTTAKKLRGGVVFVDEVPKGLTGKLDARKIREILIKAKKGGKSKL
A549 tox-2 = Nrf2 qHTS screen for inhibitors: A549 ARE-Fluc Cytotoxicity Counterscreen for Hit Validation; A549 ARE-Fluc cells, cytotoxicity counterscreen; shares compounds with Nrf2 block; Potency, µM (titrated, usually from 46.1 µM), for the others: top-dose activity change, negative = cytotoxicity, hits mostly inhibitors; 1,400 compounds, 2% hits; AID 720523, 2013;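 further: cells exposed to compounds for 18 to 24 hours; on the % scale 0 is the no-effect control and ±100 the full control effect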
Nrf2 ARE inh = Nrf2 qHTS screen for inhibitors: Nrf2 A549 ARE-Fluc Confirmation Assay for Hit Validation; shares compounds with Nrf2 block; Potency, µM (doses to about 46.1 µM), inactives show at the top dose activity change, negative = inhibition, hits mostly inhibitors; A549 ARE-firefly luciferase reporter, luminescence; 1,400 compounds, 74% hits; further: on the % scale 0 is the no-effect control and ±100 the full control effect; nearly all actives have a fitted effect of over 65% in size
* hit, by the source's call; ? = inconclusive; nt = not tested or not shown; [ ] = another dose, or the depositor's remark. The call rests on the fitted dose curve; in most records, active means well fitted curve in the direction sought with a large enough effect; inconclusive means small, poorly fitted or top-dose-only effect, or another doubt; inactive means no such curve, though single readings can be large; an effect the other way counts as inactive or inconclusive. Potency means the concentration at half of the fitted maximal effect.

SMILES	TrxR1 substrate	Nrf2 block	Mito fusion act	rTrxR1 inhibitor	A549 tox-1	mIDH1 inhibitor	FLuc counter 3	A549 tox-2	Nrf2 ARE inh
COCCOC(=O)c1[nH]c2c(c1C)C(=O)CC(c1cc(OC)c(OC)c(OC)c1)C2 (stereo unspecified)	4%	?	-6%	16%	-3%	-1%	nt	nt	nt
CC1=CC(=O)C(C(C)C)=C/C1=N\OC(=O)c1cccc2nc(C)oc12	-12%	-1%	2%	-21%	1%	6%	nt	nt	nt
COc1ccc(N2CCN(C(=O)COc3cccc4ccccc34)CC2)cc1	3%	2.6µM*	6%	14%	?	-3%	-6%	8%	-5%
Cc1cc(C)c(S(=O)(=O)NCc2ccncc2)c(C)c1	12%[57.1 µM]	?	1%	9%[57.1 µM]	-17%	3%	0.11µM*	-2%	0.21µM*
CCN(CC)S(=O)(=O)c1ccc(OC)c(NC(=O)C2CC(=O)N(c3ccc4c(c3)OCCO4)C2)c1 (stereo unspecified)	-5%	?	0%	5%	1%	-2%	nt	nt	nt
Cc1c(C(=O)N2CCCCC2)oc2ccc(S(=O)(=O)N3CC(C)CC(C)C3)cc12 (stereo unspecified)	-1%[57.1 µM]	9.2µM*	-14%	-1%[57.1 µM]	-12%	2%	-1%	-14%	9.2µM*
O=S(=O)(c1ccc(NC(=S)N2CCOCC2)cc1)N1CCCCC1	nt	nt	nt	nt	nt	14%	nt	nt	nt
COc1ccc(-c2nnc(NC(=O)c3ccc(S(=O)(=O)N4CCc5ccccc5C4)cc3)o2)cc1	-18%	2.8µM*	3%	?	-10%	2%	0%	-25%	8.2µM*
CCN(CC)c1ccc(/C=C/c2ccnc3ccccc23)cc1	-10%	nt	nt	-2%	nt	nt	?	-12%	15µM*
CCn1c(=O)sc2cc(NC(=O)c3cccc(OC)c3)ccc21	-2%	-21%	nt	3%	0%	19%	nt	nt	nt
Cc1ccc(-c2noc(C3CCN(S(=O)(=O)c4ccc5c(c4)OCCO5)CC3)n2)o1	3%[57.1 µM]	6.5µM*	9%	14%[57.1 µM]	-11%	-2%	-16%	-13%	12µM*
Cc1ccc(S(=O)(=O)N2CCN(c3ncnc4sccc34)CC2)cc1	-1%	7.3µM*	5%	23%	-8%	-6%	-2%	4%	8.2µM*
